Structures are written as SMILES. Records with an inconclusive call do not appear. Active and inactive are the calls of the source.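 The calls were made as follows, unless noted: active = efflux inhibition above 0.42, the validation set average plus 4 SD; inconclusive = no clear call, values can overlap the other calls; inactive = the rest.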

Assay [1] is described as follows: yeast TOR pathway RPL19A-GFP modulators, primary screen, cell-based, S. cerevisiae, multiplex flow cytometry (AID 1862; in the data active = percent of DMSO control GFP below about 86%;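 also: lower values mimic rapamycin by blocking the RPL19A rise seen in DMSO cells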). To be noted: S. cerevisiae RPL19A-GFP strain, flow cytometry fluorescence, 3 h; at 10 µM; stronger effect = lower value.
Assay [2] can be described thus: modulators of MEP2-GFP levels in yeast, primary screen, S. cerevisiae, multiplex flow cytometry (AID 1867;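 active = GFP response, as percent of the DMSO control, above the screen-wide mean plus 3 SD, about 139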;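 also: median GFP channel fluorescence of barcode-gated MEP2-GFP cells measured by flow cytometry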). The note with it: S. cerevisiae MEP2-GFP strain, 3 h, at 10 µM, stronger effect = higher value, 100% means same as DMSO wells. A general note: In flow cytometry, cells or beads pass a laser one at a time.
The nature of assay [3]: modulators of CIT2-GFP expression in yeast, primary screen, S. cerevisiae, GFP fusion, multiplex flow cytometry (AID 1870;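 active = percent response above a set limit, the screen-wide mean plus 3 SD, cut at about 130% in these data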;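 also: barcoded CIT2-GFP strain pooled with four other GFP strains with rapamycin as positive control; median GFP fluorescence per well over plate mean of DMSO wells so 100% = DMSO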). The note with it: 3 h, at 10 µM, stronger effect = higher value.
Assay [4] is described as follows: modulators of LAP4-GFP expression in yeast, primary screen, S. cerevisiae, multiplex flow cytometry (AID 1873;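 active = GFP signal, as percent of the solvent control, above the screen mean plus 3 SD, about 149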). To be noted: 3 h, at 10 µM, stronger effect = higher value.
A short description of assay [5]: modulators of AGP1-GFP expression in yeast TOR pathway, primary screen, cell-based, multiplex flow cytometry, S. cerevisiae (AID 1887;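 active = GFP signal above the screen-wide mean plus 3 SD, that is over about 124.5% of the solvent control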;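 also: AGP1-GFP fusion strain of S. cerevisiae within a five-strain barcoded multiplex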). To be noted: 3 h, at 10 µM, stronger effect = higher value.
The nature of assay [6]: inhibitors of CD8+ T cell-vesicle binding, pilot screen, LFA-1/ICAM-1 modulator project, MLPCN validation set, flow cytometry (AID 2523;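 active = response below a set limit, under 55% cells CD8-positive and vesicle-bound, and CD8 cells' 90th-percentile brightness under 279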;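 as to vesicle binding response: mean PE anti-B7-1 fluorescence of CD8+ cells relative to row control; 100% = QL9-loaded vesicles with DMSO vehicle in the same plate row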). The note with it: 2C mouse CD8+ T cells, at 7 µM, stronger effect = lower value; double positive events: measured here: CD8+/vesicle+ event percentage.
Assay [7] addresses Integrin beta-1 (Homo sapiens) + Integrin alpha-4 (Homo sapiens) (UniProt P13612+P05556). The assay is described as follows: inhibition of HUTS-21 binding to VLA-4, pilot screen, VLA-4 allosteric modulator project, U937 cells, HUTS-21 mAb, flow cytometry, validation set (AID 2674;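 active = inhibition above 50%, about 3 SD of the validation set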;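 also: antibody binding induced by the VLA-4 ligand LDV present at three times its Kd; 0% = LDV ligand with antibody and no compound and 100% = antibody without LDV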). The note with it: HUTS-21 LIBS mAb binding, at 6.7 µM, stronger effect = higher value, binding induced by LDV ligand.

The nature of assay [8]: superoxide lowering in aged yeast cells, pilot screen, validation compound set (AID 2706;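 active = superoxide response below 65% of plate, a cut near 3 SD across the whole screen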;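 also: yeast exposed to compound for one week at 30 degrees C before staining; 100% = mean of all compound wells on the same plate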). The note with it: S. cerevisiae aging, superoxide DHE fluorescence; at 10 µM; stronger effect = lower value.
The target of assay [9] is Beta-adrenergic receptor kinase 1 (Homo sapiens) (UniProt P25098). The assay is described as follows: GRK2 binders displacing RNA aptamer, biochemical, validation, human GRK2, bead flow cytometry (AID 488806;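 active = aptamer binding inhibition above 30%, about 3 SD of noise from non-fluorescent compounds; inactive = inhibition at or below 30%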). The note with it: bead-bound GRK2, FAM-aptamer displacement, at 10 µM, stronger effect = higher value.
Chain of Beta-adrenergic receptor kinase 1 (Homo sapiens) (P25098 whole entry, looked up): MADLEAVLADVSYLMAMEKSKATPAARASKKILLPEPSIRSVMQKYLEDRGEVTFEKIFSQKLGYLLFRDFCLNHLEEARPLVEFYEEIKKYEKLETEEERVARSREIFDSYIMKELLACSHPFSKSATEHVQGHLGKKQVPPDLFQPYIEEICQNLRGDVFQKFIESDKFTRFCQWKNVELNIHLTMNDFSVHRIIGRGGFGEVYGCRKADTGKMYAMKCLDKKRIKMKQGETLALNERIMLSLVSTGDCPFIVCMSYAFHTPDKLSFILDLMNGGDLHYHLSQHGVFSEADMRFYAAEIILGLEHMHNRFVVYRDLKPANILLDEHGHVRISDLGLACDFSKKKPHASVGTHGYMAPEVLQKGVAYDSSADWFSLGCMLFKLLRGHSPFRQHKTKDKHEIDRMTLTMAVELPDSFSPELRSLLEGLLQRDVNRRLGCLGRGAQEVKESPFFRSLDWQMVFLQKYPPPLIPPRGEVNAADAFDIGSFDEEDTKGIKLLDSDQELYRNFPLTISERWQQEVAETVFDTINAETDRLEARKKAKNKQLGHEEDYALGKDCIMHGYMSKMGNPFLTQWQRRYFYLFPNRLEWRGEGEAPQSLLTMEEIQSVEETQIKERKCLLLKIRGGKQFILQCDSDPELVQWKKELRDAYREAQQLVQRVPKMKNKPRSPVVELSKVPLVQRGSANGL
In assay [10] the target is Beta-2 adrenergic receptor (Homo sapiens) (UniProt P07550). The assay is described as follows: beta2AR agonists driving receptor internalization, pilot screen, cell-based, FAP fluorogen, flow cytometry, validation set (AID 504459;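 active = percent response above 42, roughly 3 SD of non-fluorescent test compounds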;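 also: agonist-driven loss of surface beta2AR via internalization measured by FAP dye flow cytometry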). The note with it: Am2.2-beta2AR cells, FAP surface receptor flow cytometry; at 10 µM; stronger effect = higher value.
Chain of Beta-2 adrenergic receptor (Homo sapiens) (P07550 whole entry, looked up): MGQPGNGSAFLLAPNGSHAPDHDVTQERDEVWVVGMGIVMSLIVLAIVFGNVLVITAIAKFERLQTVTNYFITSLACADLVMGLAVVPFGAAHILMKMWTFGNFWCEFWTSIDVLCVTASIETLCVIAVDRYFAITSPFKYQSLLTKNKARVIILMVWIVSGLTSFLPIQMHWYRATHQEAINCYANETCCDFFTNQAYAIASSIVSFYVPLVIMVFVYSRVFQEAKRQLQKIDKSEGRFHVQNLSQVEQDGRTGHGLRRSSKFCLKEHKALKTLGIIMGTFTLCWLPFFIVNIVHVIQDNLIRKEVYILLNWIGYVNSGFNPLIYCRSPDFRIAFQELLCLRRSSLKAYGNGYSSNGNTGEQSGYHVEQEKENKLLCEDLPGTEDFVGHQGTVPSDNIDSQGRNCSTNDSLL
The target in assay [11] is AP-2 complex subunit beta (Homo sapiens) (UniProt P63010). The assay is described as follows: inhibitors of arrestin peptide binding to AP2, pilot screen, biochemical, validation set, GST-AP2 beads, flow cytometry (AID 504541;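 active = inhibition above 54%, about 3 SD of non-fluorescent compounds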;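 also: AP2 carries R879A mutation and is captured from E. coli lysate; bead-bound FITC arrestin peptide fluorescence measuring arrestin peptide binding to AP2; 0% = DMSO wells and 100% = excess unlabeled arrestin peptide control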). The note with it: FITC arrestin peptide, at 10 µM, stronger effect = higher value, AP2 beta2 appendage fragment, R879A mutant.
Chain of AP-2 complex subunit beta (Homo sapiens) (P63010 whole entry, looked up, the tested form may be a part, one chain of several): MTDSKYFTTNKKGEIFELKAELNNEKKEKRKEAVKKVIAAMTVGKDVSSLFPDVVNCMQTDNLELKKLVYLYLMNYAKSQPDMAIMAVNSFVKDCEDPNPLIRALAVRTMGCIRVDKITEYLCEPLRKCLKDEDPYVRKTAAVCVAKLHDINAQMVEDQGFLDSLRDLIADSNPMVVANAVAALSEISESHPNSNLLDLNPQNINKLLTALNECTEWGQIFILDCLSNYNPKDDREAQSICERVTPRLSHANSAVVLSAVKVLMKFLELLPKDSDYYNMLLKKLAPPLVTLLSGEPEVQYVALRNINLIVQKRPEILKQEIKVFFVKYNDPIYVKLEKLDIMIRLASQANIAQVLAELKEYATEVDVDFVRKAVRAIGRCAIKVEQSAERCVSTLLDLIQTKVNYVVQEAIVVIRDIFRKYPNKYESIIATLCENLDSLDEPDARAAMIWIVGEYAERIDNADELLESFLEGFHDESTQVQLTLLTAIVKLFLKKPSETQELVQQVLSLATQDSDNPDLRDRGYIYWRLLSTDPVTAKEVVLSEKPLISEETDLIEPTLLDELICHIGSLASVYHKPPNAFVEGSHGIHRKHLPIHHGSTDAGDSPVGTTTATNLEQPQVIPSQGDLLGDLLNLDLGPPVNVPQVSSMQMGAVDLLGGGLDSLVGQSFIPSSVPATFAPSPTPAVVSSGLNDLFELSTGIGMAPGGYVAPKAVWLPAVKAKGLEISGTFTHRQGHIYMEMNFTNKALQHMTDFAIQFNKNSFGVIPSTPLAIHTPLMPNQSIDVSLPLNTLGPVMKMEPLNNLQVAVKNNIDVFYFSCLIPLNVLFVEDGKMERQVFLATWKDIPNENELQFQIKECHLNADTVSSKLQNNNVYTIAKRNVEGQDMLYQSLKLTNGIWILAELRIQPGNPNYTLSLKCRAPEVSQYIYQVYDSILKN
A short description of assay [12]: yeast V-ATPase proton transport modulators, S. cerevisiae, pHLuorin, HTS validation (AID 504600; in the data active = response above about 15%;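 also: plate controls were DMSO for no effect and reference compound for full effect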). The note with it: S. cerevisiae pHLuorin cytosolic pH, at 10 µM, stronger effect = higher value.
Assay [13] relates to anti-desmoglein-3 scFv antibody binding to human DSG3. The assay can be described thus: inhibitors of anti-DSG3 scFv binding to DSG3, pilot screen, biochemical, validation compound set, bead-based, flow cytometry (AID 588368;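 active = binding below the plate cutoff, the plate median minus 3 SD, with a reading above zero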;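 also: signal is the median channel fluorescence of bead-bound GFP antibody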). To be noted: Protein G beads, DSG3-Fc, scFv-GFP binding, at 10 µM, stronger effect = lower value.
The nature of assay [14]: inhibitors of fungal efflux pumps CDR1, CDR2, MDR1, pilot screen, validation compound set, multiplex, phenotypic (AID 588506).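 Also: Nile Red retained in cells so higher fluorescence means more efflux inhibition; 0 = negative control wells and 1 = enniatin B 25 µM full block.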 The note with it: S. cerevisiae pump-expressing triplex, Nile Red efflux flow cytometry; at 10 µM; stronger effect = higher value; the pumps come from Candida albicans.
Assay [15] has as its target ATP-binding cassette sub-family B member 6 (Homo sapiens) (UniProt Q9NP58). The assay can be described thus: ABCB6 transporter inhibitors, pilot screen, K562-ABCB6 cells, flow cytometry, validation set (AID 588550;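 active = inhibition above the screen-wide mean plus 3 SD, about 51%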;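 also: 0% = DMSO wells and 100% = benzethonium chloride 70 µM positive control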). The note with it: K562-ABCB6 porphyrin accumulation, 1 h, at 10 µM, stronger effect = higher value.
Assay [16] can be described thus: promoters of myeloid differentiation in arrested cells, primary screen, cell-based, GFP/MAC1 double positive, flow cytometry, validation set (AID 588685;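 active = differentiation response of at least 50%, scaled between solvent and reference control, from cells with both markers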;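 also: compound exposure lasts four days before antibody staining and flow analysis; 0% = DMSO wells and 100% = 5 µM fulvestrant positive control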). To be noted: ER-HoxA9 marrow cells, stronger effect = higher value, normalized: vehicle 0, fulvestrant 100.

Chain of Integrin beta-1 (Homo sapiens) + Integrin alpha-4 (Homo sapiens) (P05556 whole entry, looked up): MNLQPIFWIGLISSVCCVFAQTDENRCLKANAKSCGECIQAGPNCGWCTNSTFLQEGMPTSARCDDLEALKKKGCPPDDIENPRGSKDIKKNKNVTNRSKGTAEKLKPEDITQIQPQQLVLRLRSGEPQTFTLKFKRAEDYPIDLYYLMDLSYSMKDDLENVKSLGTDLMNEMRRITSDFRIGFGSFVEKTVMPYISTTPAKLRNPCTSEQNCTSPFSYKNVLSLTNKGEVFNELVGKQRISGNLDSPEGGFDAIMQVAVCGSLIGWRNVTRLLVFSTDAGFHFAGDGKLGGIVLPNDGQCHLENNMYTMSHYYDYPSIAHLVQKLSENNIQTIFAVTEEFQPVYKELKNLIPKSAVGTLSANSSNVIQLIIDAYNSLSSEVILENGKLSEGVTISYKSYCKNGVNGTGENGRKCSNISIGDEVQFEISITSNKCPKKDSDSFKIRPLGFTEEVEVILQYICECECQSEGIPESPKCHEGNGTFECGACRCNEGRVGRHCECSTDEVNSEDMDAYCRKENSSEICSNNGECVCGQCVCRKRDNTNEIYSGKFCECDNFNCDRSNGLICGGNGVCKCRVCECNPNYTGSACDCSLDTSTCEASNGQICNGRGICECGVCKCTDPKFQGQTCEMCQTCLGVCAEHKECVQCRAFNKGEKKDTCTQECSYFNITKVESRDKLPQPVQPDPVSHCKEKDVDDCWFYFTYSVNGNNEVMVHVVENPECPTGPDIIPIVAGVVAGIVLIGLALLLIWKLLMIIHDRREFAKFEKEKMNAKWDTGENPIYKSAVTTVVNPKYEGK
Chain of Integrin beta-1 (Homo sapiens) + Integrin alpha-4 (Homo sapiens) (P13612 whole entry, looked up): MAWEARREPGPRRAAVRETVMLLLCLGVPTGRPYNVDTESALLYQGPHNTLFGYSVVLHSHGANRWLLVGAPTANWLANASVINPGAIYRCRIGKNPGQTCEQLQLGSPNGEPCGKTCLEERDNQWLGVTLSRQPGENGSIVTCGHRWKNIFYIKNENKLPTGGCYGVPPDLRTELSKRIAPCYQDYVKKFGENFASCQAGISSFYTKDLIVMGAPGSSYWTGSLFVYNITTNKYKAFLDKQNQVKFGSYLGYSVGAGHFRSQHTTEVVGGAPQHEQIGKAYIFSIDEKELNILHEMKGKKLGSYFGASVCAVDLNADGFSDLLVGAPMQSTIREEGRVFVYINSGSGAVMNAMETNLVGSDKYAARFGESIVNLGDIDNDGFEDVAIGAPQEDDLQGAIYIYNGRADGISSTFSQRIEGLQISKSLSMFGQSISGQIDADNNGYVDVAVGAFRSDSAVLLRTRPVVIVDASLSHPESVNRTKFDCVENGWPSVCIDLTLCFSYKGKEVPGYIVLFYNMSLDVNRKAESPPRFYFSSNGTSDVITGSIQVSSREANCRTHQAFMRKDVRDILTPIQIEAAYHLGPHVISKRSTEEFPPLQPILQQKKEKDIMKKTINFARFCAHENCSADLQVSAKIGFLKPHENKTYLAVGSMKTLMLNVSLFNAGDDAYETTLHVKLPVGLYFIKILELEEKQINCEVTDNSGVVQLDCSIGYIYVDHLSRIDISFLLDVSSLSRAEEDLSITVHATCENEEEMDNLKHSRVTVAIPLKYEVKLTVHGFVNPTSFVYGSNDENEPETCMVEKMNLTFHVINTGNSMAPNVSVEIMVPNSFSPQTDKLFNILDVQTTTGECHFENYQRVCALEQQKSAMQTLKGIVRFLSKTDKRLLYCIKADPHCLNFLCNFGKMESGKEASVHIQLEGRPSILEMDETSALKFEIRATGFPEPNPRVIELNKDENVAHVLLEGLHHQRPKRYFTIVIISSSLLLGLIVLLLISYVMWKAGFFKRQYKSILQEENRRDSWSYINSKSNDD
Chain of ATP-binding cassette sub-family B member 6 (Homo sapiens) (Q9NP58 whole entry, looked up): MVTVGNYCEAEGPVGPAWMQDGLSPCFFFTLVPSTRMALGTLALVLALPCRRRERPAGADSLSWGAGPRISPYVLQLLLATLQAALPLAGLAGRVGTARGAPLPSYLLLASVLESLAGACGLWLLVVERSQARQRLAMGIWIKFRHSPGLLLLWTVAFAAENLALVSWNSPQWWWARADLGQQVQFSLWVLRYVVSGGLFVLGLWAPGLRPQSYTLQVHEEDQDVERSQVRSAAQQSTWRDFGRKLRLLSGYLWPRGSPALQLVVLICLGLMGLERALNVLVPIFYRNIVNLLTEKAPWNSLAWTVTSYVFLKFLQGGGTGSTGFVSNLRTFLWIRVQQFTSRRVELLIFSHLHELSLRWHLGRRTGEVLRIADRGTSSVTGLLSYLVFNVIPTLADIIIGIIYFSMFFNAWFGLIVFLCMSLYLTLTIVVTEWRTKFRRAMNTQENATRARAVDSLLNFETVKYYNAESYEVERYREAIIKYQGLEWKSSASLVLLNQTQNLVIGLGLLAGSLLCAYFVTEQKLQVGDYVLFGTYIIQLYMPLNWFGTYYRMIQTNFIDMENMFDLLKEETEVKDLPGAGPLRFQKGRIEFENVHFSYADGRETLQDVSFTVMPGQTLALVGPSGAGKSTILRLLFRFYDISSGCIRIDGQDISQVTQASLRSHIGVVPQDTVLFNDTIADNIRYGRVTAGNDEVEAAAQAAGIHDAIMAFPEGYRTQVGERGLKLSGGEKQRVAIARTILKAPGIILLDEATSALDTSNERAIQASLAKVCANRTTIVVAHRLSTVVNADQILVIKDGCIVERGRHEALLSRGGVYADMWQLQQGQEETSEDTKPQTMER

For orientation: inhibition means the change of the read-out against control, counted positive when it falls. Take `CNc1c2c(nn1C)CCCC2`: the percent of DMSO control GFP in assay [1] was 104% (inactive). Further, the GFP response vs DMSO was 97.7% (inactive) in assay [2] and 97% (inactive) in [4]. For the same compound, the percent response of DMSO control in [3] is 106% (inactive). The GFP response, % of DMSO in assay [5] was 106% (inactive). In addition, in assay [6], the double positive events was 62.2%. In addition, the vesicle binding response in assay [6] is 126% (inactive). Further, the inhibition in [7] was 1.59% (inactive); in assay [11], -17.3% (inactive); in assay [15], -3% (inactive). Besides, the superoxide response (% of plate) in assay [8] is 115% (inactive). For the same compound, the aptamer binding inhibition in assay [9] is 5% (inactive). The response is 1.87% (inactive) in [10] and -7.05% (inactive) in assay [12]. Moreover, the binding (% of control) in assay [13] was 101% (inactive). For the same compound, the efflux inhibition (fraction of control) in assay [14] is -0.19 (inactive). Moreover, the differentiation response in assay [16] was -3.11% (inactive).
With `CCN(CC)CCNC(=O)c1cc(Cl)c(N)cc1OC`, in assay [1], the percent of DMSO control GFP was 105% (inactive). The GFP response vs DMSO in [2] was 107% (inactive); in assay [4], 92% (inactive). Besides, the percent response of DMSO control in [3] is 89.6% (inactive). In addition, the GFP response, % of DMSO in [5] is 99.7% (inactive). The compound also yielded a double positive events in [6] of 63.2%. Besides, the vesicle binding response in [6] is 204% (inactive). The results for the inhibition in assay [7], in [11] and in assay [15] were -28.5% (inactive), 23.4% (inactive) and -10% (inactive), respectively. For the same compound, the superoxide response (% of plate) in assay [8] is 104% (inactive). Also, in assay [9], the aptamer binding inhibition is 5% (inactive). For the same compound, the results for the response in [10] and in assay [12] were 2.1% (inactive) and -4.6% (inactive), respectively. Also, the binding (% of control) in assay [13] was 100% (inactive). In addition, the efflux inhibition (fraction of control) in assay [14] is -0.1 (inactive). Moreover, the differentiation response in [16] is 7.09% (inactive).
On to `COc1cc2oc(-c3ccc(O)cc3)cc(=O)c2c(OC)c1O`, for which the percent of DMSO control GFP in assay [1] is 100% (inactive). Further, the GFP response vs DMSO in assay [2] is 101% (inactive); in assay [4], 88.2% (inactive). The percent response of DMSO control in assay [3] was 104% (inactive). Further, the GFP response, % of DMSO in assay [5] is 98% (inactive). The double positive events in assay [6] was determined as 56.3%. In addition, the vesicle binding response in assay [6] was 118% (inactive). In addition, the inhibition is -11.8% (inactive) in [7], -0.6% (inactive) in assay [11] and 0% (inactive) in [15]. Also, the superoxide response (% of plate) in assay [8] was 107% (inactive). For the same compound, the aptamer binding inhibition in [9] is 3% (inactive). The response in [10] is -2.51% (inactive); in [12] it was -4.25% (inactive). Besides, the binding (% of control) in assay [13] is 100% (inactive). The efflux inhibition (fraction of control) in assay [14] is -0.16 (inactive). The differentiation response in assay [16] is 8.59% (inactive).
Consider `CCOCC(=O)Nc1ccccc1C(=O)N1CCOCC1`, for which, in assay [1], the percent of DMSO control GFP was 97% (inactive). The GFP response vs DMSO in [2] was 130% (inactive); in assay [4] it was 88.6% (inactive). The percent response of DMSO control in [3] was 114% (inactive). Besides, the GFP response, % of DMSO in [5] was 87.7% (inactive). In assay [6], this compound came in with a double positive events of 67.2%. For the same compound, the vesicle binding response in assay [6] is 182% (inactive). The figures for the inhibition in assay [7] and in [11] were -2.27% (inactive) and 14.3% (inactive), respectively. The superoxide response (% of plate) in [8] is 96.8% (inactive). In [9], the aptamer binding inhibition was 6% (inactive). Also, the results for the response in assay [10] and in assay [12] were 2.34% (inactive) and -3.44% (inactive), respectively. Also, the binding (% of control) in assay [13] was 100% (inactive). Also, the efflux inhibition (fraction of control) in assay [14] was 0.23 (inactive). In [16], the differentiation response was 0% (inactive).
Regarding `Cc1ccc(S(=O)(=O)Oc2ccccc2/C=N/N=C(N)N)cc1`, the percent of DMSO control GFP in [1] is 102% (inactive). Also, the results for the GFP response vs DMSO in [2] and in assay [4] were 103% (inactive) and 93.7% (inactive), respectively. In addition, the percent response of DMSO control in assay [3] was 104% (inactive). For the same compound, the GFP response, % of DMSO in [5] was 103% (inactive). In addition, the double positive events in [6] came to 68.2%. The vesicle binding response in assay [6] was 172% (inactive). Also, the inhibition in [7] is 12.6% (inactive); in assay [11], 6.93% (inactive); in [15], 7% (inactive). The superoxide response (% of plate) in assay [8] is 97.8% (inactive). The aptamer binding inhibition in [9] was 1% (inactive). Moreover, the response was 7.63% (inactive) in assay [10] and -0.49% (inactive) in [12]. In addition, the binding (% of control) in assay [13] was 103% (inactive). In addition, the efflux inhibition (fraction of control) in [14] was 0.01 (inactive). Besides, the differentiation response in assay [16] was -2.64% (inactive).
